# Assay outcomes deposited in PubChem BioAssay by several laboratories.
# HDAC3 inh: blocks human histone deacetylase 3; recombinant HDAC3, fluorogenic peptide/trypsin coupled, fluorescence; inhibition, % at 8.3 µM; actives 0.15% (n = 320,000); AID 2718; in the data active = inhibition above about 26%, passing the limit was not always enough; inconclusive = no clear call, values can overlap the other calls
# Target sequence (O15379 whole entry, looked up): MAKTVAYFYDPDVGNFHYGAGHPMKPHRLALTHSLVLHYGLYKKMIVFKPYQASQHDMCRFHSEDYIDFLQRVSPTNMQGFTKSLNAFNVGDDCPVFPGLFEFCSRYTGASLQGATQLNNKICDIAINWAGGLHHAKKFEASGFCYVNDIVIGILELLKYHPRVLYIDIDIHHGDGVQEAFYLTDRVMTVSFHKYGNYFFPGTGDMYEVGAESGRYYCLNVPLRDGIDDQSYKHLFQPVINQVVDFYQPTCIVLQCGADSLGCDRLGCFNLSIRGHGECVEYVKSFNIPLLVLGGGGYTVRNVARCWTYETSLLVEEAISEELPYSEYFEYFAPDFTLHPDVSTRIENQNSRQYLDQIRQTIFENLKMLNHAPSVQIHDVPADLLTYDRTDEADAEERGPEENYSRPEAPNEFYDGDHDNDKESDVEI
# A3A deaminase: blocks human APOBEC3A ssDNA deamination. P31941. recombinant A3A, FAM/TAMRA ssDNA deamination fluorescence. inhibition, % at 20 µM. actives 0.41% (n = 330,000). AID 493011;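 active = at least 40% inhibition at 20 µM here, with at most 30% in a related deaminase screen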
# Target sequence (P31941 whole entry, looked up): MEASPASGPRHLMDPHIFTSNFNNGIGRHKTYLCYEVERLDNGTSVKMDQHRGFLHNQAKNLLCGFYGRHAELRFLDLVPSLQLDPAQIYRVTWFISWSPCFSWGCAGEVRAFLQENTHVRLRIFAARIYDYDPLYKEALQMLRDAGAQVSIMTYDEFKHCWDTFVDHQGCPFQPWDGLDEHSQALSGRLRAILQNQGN
# LANA-H2B inh: blocks KSHV LANA binding to histone H2A/H2B; Q9QR71; cell-free LANA-H2A/H2B peptide, fluorescence polarization; inhibition, % (no concentration beside the values); actives 0.6% (n = 320,000); AID 2629; in the data active = inhibition mostly above about 10%, no sharp cut-off; inactive = mostly below about 6.7%
# APOBEC3G inh: blocks human APOBEC3G single-stranded DNA deamination; Q9HC16; recombinant A3G, ssDNA deamination FAM/TAMRA fluorescence; inhibition, % at 20 µM; actives 0.28% (n = 330,000);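 active = inhibition of at least 40% at 20 µM, with no more than 30% in the related APOBEC3A deaminase screen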
# A3A conf: APOBEC3A (human) deaminase inhibition, confirmed; shares compounds with A3A deaminase; recombinant A3A, ssDNA deaminase UDG fluorescence assay; inhibition, % at 20 µM; actives 63% (n = 1,400);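 active = inhibition reaching a set limit, 80% of the first screen's cutoff, at 20 µM in any replicate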
# UDG ctr A3A: counter-screen for APOBEC3A inhibitors: UDG; shares compounds with A3A deaminase; UDG counterscreen, FAM/TAMRA uracil oligo fluorescence; inhibition, % at 20 µM; 1,000 tested, under 10 active; AID 504714; call rule not given here
# Numbers stand for hits; n = inactive; u = inconclusive; x = no result given. Sampled rows, rich in hits. Any-hit rate of the full collection: about 1.4%.
SMILES,HDAC3 inh,A3A deaminase,LANA-H2B inh,APOBEC3G inh,A3A conf,UDG ctr A3A
Cc1cc2c(cc1C)[n+](C)cn2CC(O)COCc1ccccc1 (stereo not given),n,41,n,n,n,x
COC(=O)c1ccc(Cn2c(C)cc(C)[n+]2C)o1,n,52,n,n,72,n
CN1CCN(S(=O)(=O)c2cccc(C(=O)Nc3ccccc3N3CCCCC3)c2)CC1,n,n,n,n,x,x
CCN1C(=NCCCOC(C)C)N[C@@H](CCc2ccccc2)[C@H](C(=O)NCCCOC(C)C)[C@H]1C,n,42,n,n,58,n
CC(=O)NC(NC(=S)N1CCCCCC1)C(Cl)(Cl)Cl (stereo not given),n,n,n,n,x,x
Cc1cc(O)ccc1C1(c2ccc(O)cc2C)OC(=O)c2ccccc21,n,n,n,n,x,x
CC1Cc2ccccc2N1C(=O)CSc1nccc(=O)[nH]1 (stereo not given),n,n,n,n,x,x
CC(C)C(=O)Nc1cccc(NC(=S)NC(=O)c2cccs2)c1,n,n,n,n,x,x
CSCCOC(=O)c1[nH]c2c(c1C)C(=O)CC(c1ccco1)C2 (stereo not given),n,44,n,n,39,n
CN1CCN(S(=O)(=O)c2cccc(C(=O)Nc3cc(C(F)(F)F)ccc3N3CCCCC3)c2)CC1,u,44,n,n,n,x
Cc1nc2ccc(C(=O)O)cc2c2c1CC(C)S2 (stereo not given),n,43.0,n,n,46.2,n
COc1ccc(NC(=O)COc2ccc(/C=C/c3cccc[n+]3C)cc2OC)cc1,n,86.0,n,n,74.6,n
COC(=O)COc1ccc2c(c1)O/C(=C\c1ccco1)C2=O,n,n,n,n,x,x
C[N+]1(C2CCC3CCCC2C3O)CCCC1 (stereo not given),n,59,n,n,74,n
O=C(Nc1ccc2ncccc2c1)c1ccccc1Cl,n,46,n,n,75,n
C[n+]1ccccc1N1CCN(c2ccccc2Cl)CC1,n,60,n,n,n,x
COc1ccc(S(=O)(=O)N2CCN(C(=O)CN3C(=O)NC4(CCCC4)C3=O)CC2)cc1,n,n,n,n,x,x
CC1CC(C)(C)OC(C[N+]2(C)CCCCC2)O1 (stereo not given),n,49,n,n,77,n
Cn1ccc(C(=O)N/N=C/c2ccncc2)n1,x,n,x,n,x,x
Cc1cccc(NC(=O)CNC(=O)Cn2ncc(Cl)c(Cl)c2=O)c1C,n,49.0,n,n,38.2,n
Cc1ccc(S(=O)(=O)Nc2cc3c4c(c2)CCC(=O)N4CCC3)cc1,n,n,n,n,x,x
Cc1cc(C)n2nc(SCC#N)nc2n1,n,97,n,n,n,x
COc1ccc(S(=O)(=O)N(CCc2ccccc2)CC(=O)NC(C)C)cc1,n,50,n,n,48,n
CSc1cccc(NC(=O)CN(C2CCCCC2)S(C)(=O)=O)c1,n,64.9,n,n,n,n
O=C(NC1CCCc2ccccc21)c1cc(Cl)ccn1 (stereo not given),n,62,n,n,n,x
SMILES,HDAC3 inh,A3A deaminase,LANA-H2B inh,APOBEC3G inh,A3A conf,UDG ctr A3A
O=C(NC1=NCCS1)C1CCN(S(=O)(=O)c2cc([N+](=O)[O-])ccc2Cl)CC1,n,53,n,n,53,n
COC(=O)[C@@]1(Cc2ccccc2)[C@H]2C(=O)N(Cc3ccccc3)C(=O)[C@H]2[C@H]2CN=C(SCC3CC3)N21,x,n,x,n,x,x
CCN1CCN(c2ccc(S(=O)(=O)N3CCCCC3)cc2NC(=O)c2ccc(C)o2)CC1,n,63,n,n,71,n
CC(C)[C@H](NC(=O)c1ccc([N+](=O)[O-])cc1Cl)C(=O)N1CCN(C/C=C/c2ccccc2)CC1,n,n,n,n,x,x
Cc1ccc(C2=NCCn3c2c2ccccc2[n+]3[O-])cc1,n,n,n,n,x,x
CC(C)CC1CCCCC1OC(=O)C[N+]1(C)CCCCC1 (stereo not given),n,81.4,n,n,74.7,n
CC(C)(C)c1cc(C(=O)NNC(=O)Nc2cccc(Cl)c2)n(Cc2ccccc2)n1,u,n,n,n,x,x
Cc1ccc(Cl)cc1N1CCN(c2cccc[n+]2C)CC1,n,46,n,n,n,x
O=C(O)Cn1cc(CN2CCOCC2)c2ccccc21,n,n,n,n,x,x
COc1ccc(C(=O)N2C(=O)c3ccc(N)cc3C2=O)cc1,n,n,n,n,x,x
CN1CCN(c2nnc(-c3ccccc3)c(-c3ccccc3)n2)CC1,n,66.0,n,n,27.0,n
Cc1nn(Cc2ccc(F)cc2)c(C)c1NC(=O)c1cc2ncc(Br)cn2n1,n,41,n,n,n,x
N#C/C(=C/c1ccc(OCc2ccc(C(=O)O)cc2)cc1)C(=O)Nc1ccccc1,n,79,n,n,75,n
CCCCC(=O)/C=C/n1c(=S)oc2ccccc21,n,n,n,n,x,x
Cc1c(C(=O)OCCOC(C)C)[nH]c2c1C(=O)CC(c1ccco1)C2 (stereo not given),n,n,n,n,x,x
COc1ccccc1C(=O)NCCC(=O)Nc1ccc(S(=O)(=O)N2CC(C)CC(C)C2)cc1 (stereo not given),n,n,x,n,x,x
Cc1ccnc2nc(C(=O)OCC(=O)N3CC(C)CC(C)C3)nn12 (stereo not given),x,n,x,n,x,x
NC(=O)c1ccc(NC(=O)COC(=O)c2cc3c(s2)CCC3)cc1,n,55,n,n,43,n
CCOc1ccccc1C(=O)NCC(=O)NNC(=O)c1cccs1,n,n,n,n,x,x
CCN1CCN(c2ccc(S(=O)(=O)N3CCCCC3)cc2NC(=O)c2ccccc2)CC1,n,46,n,n,23,n
COc1ccc(C(=O)NC2CCN(S(=O)(=O)c3ccccc3)CC2)cc1,n,n,n,n,x,x
Cc1ccc(S(=O)(=O)N(C)c2ccc(OC(C)C(=O)N(C)c3ccccc3)cc2)cc1 (stereo not given),x,n,x,n,x,x
COc1ccc(C(=O)n2cnc3ccccc32)cc1,33.2,n,n,n,x,x
COc1ccc(S(=O)(=O)N2CCCCCC2)cc1NC(=O)CN(C)Cc1ccc2c(c1)OCO2,n,n,n,n,x,x
O=[N+]([O-])c1ccccc1/C=N/NC1=NCCN1,n,50.3,n,n,63.6,n
SMILES,HDAC3 inh,A3A deaminase,LANA-H2B inh,APOBEC3G inh,A3A conf,UDG ctr A3A
COc1cc(OC)cc(-c2nnc(SCC(=O)N(C(C)C)C(C)C)o2)c1,n,90,n,n,n,n
C/C(=N\NC(=O)CCC(=O)Nc1ccc(C)c(C)c1)C1CC1,n,n,n,n,x,x
Cn1nnnc1SCC(=O)Nc1ncc(C(F)(F)F)cc1Cl,n,n,n,n,x,x
CCN(CC(=O)Nc1ccc(NC(C)=O)cc1)C(=O)c1ccc(NC2CC2)c([N+](=O)[O-])c1,n,52.2,n,n,n,x
Cn1nnnc1SCC(=O)Nc1ccc(Br)cc1Cl,n,50,n,n,49,n
C#CCSc1nc(Cc2ccc(Cl)cc2)nc2ccccc12,n,47.8,n,n,n,n
